Data on 87 molecules can be found in publication PMC4336329 (PLoS ONE, 2015).

The structures appear in SMILES notation. Screen size: about 310,000 compounds; about 14,000 (4.5%) showed an effect of 50% or more. Effects have a minus sign here. This excerpt belongs to a sample that is enriched for strong results.
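Further: peak tail current of the secondary pulse compared with the same well before compound.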

The target in this experiment is human ether-à-go-go-related gene (hERG) potassium channel (human, UniProt Q12809). The experiment in a line: primary screen, population patch clamp on CHO cells stably expressing hERG; higher = less effect of the substance.
human ether-à-go-go-related gene (hERG) potassium channel, sequence (Q12809 whole entry, looked up): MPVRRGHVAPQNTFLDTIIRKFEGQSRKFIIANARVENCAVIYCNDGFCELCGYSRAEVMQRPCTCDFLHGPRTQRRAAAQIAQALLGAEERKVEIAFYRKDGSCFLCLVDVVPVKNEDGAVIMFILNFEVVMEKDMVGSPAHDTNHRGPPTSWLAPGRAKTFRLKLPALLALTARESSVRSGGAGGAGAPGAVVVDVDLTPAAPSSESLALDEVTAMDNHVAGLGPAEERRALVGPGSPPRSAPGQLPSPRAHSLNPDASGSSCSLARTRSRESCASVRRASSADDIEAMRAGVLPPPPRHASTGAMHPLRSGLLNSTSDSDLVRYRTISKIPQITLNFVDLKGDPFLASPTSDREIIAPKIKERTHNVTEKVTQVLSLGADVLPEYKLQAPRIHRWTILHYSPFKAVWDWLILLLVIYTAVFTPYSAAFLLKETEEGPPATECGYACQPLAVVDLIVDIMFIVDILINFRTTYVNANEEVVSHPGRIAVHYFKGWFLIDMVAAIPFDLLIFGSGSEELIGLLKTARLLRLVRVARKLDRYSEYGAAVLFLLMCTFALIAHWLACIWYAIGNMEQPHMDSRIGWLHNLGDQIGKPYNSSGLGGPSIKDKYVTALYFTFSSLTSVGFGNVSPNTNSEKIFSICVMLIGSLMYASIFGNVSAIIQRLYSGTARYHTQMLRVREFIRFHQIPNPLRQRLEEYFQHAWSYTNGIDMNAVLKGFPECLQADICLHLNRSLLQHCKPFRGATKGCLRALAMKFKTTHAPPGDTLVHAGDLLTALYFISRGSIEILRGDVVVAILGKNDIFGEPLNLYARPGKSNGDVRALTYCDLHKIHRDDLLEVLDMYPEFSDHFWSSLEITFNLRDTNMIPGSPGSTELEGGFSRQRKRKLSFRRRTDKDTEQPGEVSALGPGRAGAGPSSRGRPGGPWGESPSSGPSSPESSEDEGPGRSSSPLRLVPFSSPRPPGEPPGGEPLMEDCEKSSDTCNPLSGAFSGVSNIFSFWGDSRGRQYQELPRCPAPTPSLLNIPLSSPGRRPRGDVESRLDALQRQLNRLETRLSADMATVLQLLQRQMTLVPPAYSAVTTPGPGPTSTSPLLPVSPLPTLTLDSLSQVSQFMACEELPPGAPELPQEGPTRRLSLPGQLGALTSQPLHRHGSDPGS
With `COc1ccc(NC(=O)c2c(C)noc2-c2snnc2C)cc1`, the “hERG current change (%, negative = inhibition) at 10uM” value stood at -1.51%.
The result for `CN1CCN(c2ccccc2NC(=O)COc2ccccc2)CC1` reads -48.4%.
Consider `Cc1ccc(C(=O)Nc2ccccc2SCC2CSc3nc4ccccc4c(=O)n32)cc1` (stereo not drawn), for which the “hERG current change (%, negative = inhibition) at 10uM” value is -68.4%.
Then `Brc1ccc(CN2CCN(c3ccccc3)CC2)o1`, with 13.8%; and `CC(C)(CN1CCCC1)NS(=O)(=O)c1ccc(Cl)cc1`, with 29.6%.
Then `COc1ccc(NC(=S)NCCN2CCOCC2)cc1`, with 21.7%.
The result for `CCOC(=O)C1CCN(S(=O)(=O)c2ccc(C)cc2)CC1` reads 3.36%; that for `Cc1ccccc1C(=O)OC1OC(=O)C(Cl)=C1N1CCOCC1` (stereo not drawn), -20.1%; that for `CC(=O)Cc1nsc(NC(=O)c2csc3c2CCCC3)n1`, -8.24%.
For the molecule `CCCCCCc1cc2cc(C(N)=O)c(=N)oc2cc1O`, the “hERG current change (%, negative = inhibition) at 10uM” value is given as -59.8%.
Take `COCCNS(=O)(=O)c1ccc2c(c1)Cc1cc(S(=O)(=O)NCCOC)ccc1-2`: the “hERG current change (%, negative = inhibition) at 10uM” value was -22.1%.
Consider `O=C(CSc1nc2ccccc2c(=O)n1Cc1ccccc1)NCc1ccco1`, for which the “hERG current change (%, negative = inhibition) at 10uM” value is on record as -39.6%.
The result for `COc1ccc(C(=O)N(c2ccc(C)cc2)C2C=CS(=O)(=O)C2)cc1OC` (stereo not drawn) reads 9.79%; that for `O=C(CN1C(=O)NC2(CCCCCC2)C1=O)c1ccc(OC(F)F)cc1OC(F)F`, -35%; that for `O=C(OCc1ccccc1Cl)c1cc([N+](=O)[O-])ccc1N1CCOCC1`, -23.1%.
Then `Cc1ccccc1-n1nnnc1SCC(=O)Nc1ccc(N2CCN(C)CC2)cc1`, with -35.8%; and `CCc1noc(C)c1C(=O)Nc1ccc(C)c(S(=O)(=O)N2CCCCCC2)c1`, with -45.6%; and `Cc1c(C(=O)N2CCCCC2)c(S(=O)(=O)Nc2ccc(F)cc2F)c(C)n1C`, with 21.9%.
Then `CCN1CCN(CCCN(Cc2ccco2)C(=S)Nc2cc(Cl)ccc2C)CC1`, with -61.9%; and `CCOC(=O)CNC(=O)c1ccc(C)cc1`, with 4.88%; and `CC(C)CNS(=O)(=O)c1ccc(CCC(=O)N2CCN(c3ccc(F)cc3)CC2)cc1`, with -50.3%.
In the case of `O=C(CSc1nc2c(sc3ccccc32)c(=O)n1CCCN1CCCC1)NCC1CCCO1` (stereo not drawn), the “hERG current change (%, negative = inhibition) at 10uM” value is given as -61.6%.
The result for `COc1ccc(C(CNC(=O)c2oc3cc(C)c(Cl)cc3c2C)N2CCCCC2)cc1` (stereo not drawn) reads 16.3%; that for `COc1ccc(/C=N/N=C/c2c[nH]c(=O)c(C#N)c2Nc2ccccc2)cc1`, 5.81%.
Then `N#Cc1ccsc1NC(=O)CN1CCCCCC1`, with -3.42%.
As to `CCN(CC)CCNC(=O)c1ccc(NC(=O)c2c(C)nn(-c3ccc(F)cc3)c2Cl)cc1`, the “hERG current change (%, negative = inhibition) at 10uM” value is reported as -60%.
On to `S=C(Nc1ccc(Cl)cc1)NC1CC2CCCC(C1)N2C1CCCC1` (stereo not drawn), for which the “hERG current change (%, negative = inhibition) at 10uM” value was -55.5%.
Then `Brc1ccc(C=Nc2ccc3c(c2)OCCOCCOCCO3)s1`, with -66.2%; and `CCOc1ccc(C(=O)N2CCN(c3ccccc3)CC2)cc1OCC`, with -32.4%.
`Cc1cc(Br)c(S(=O)(=O)NCc2ccncc2)cc1C`: the “hERG current change (%, negative = inhibition) at 10uM” value is 7.87%.
The result for `CN(CC(=O)Nc1ccccc1Cl)C(=O)c1ccc(N2CCCCCC2)c([N+](=O)[O-])c1` reads -20.2%; that for `COc1ccc(C2=NOC(Cn3nc(C(=O)NCc4ccco4)cc3-c3ccccc3)C2)cc1` (stereo not drawn), -68.2%; that for `CN(C)CCNc1c2c(c(C#N)c3nc4ccccc4n13)CCCC2`, -23.5%.
Then `OC(COc1ccc(F)cc1)CN1CCN(CC(O)COc2ccc(F)cc2)CC1` (stereo not drawn), with -71.5%.
`CCC(=O)Nc1ccccc1C(=O)OCC(=O)c1ccccc1`: the “hERG current change (%, negative = inhibition) at 10uM” value is listed as -28.1%.
The result for `Cc1noc(C)c1S(=O)(=O)N1CCC(C(=O)c2ccccc2)CC1` reads -43%.
Take `O=C(N/C(=C/c1cccs1)C(=O)N1CCOCC1)c1cccs1`: the “hERG current change (%, negative = inhibition) at 10uM” value was -8.41%.
Then `O=C(CSc1nc2ccccc2n1Cc1ccccc1)N/N=C/c1ccco1`, with -60.7%; and `COc1cc2cc(C(c3nnnn3Cc3ccc(F)cc3)N3CCCCCC3)c(=O)[nH]c2cc1OC` (stereo not drawn), with -74%; and `CCC(Sc1nnc(C)c(=O)[nH]1)C(=O)Nc1cccc2ccccc12` (stereo not drawn), with 10%.
Then `CN(C)CCCNC(=O)N1c2ccccc2Sc2ccccc21`, with 1.39%; and `Cc1cc(C(=O)N2CCC(Cc3ccccc3)CC2)ccc1[N+](=O)[O-]`, with -38.5%; and `COc1ccccc1/C=C/C=N/NC(=O)CN1CCN(S(=O)(=O)c2ccc(C)cc2)CC1`, with -50.2%.
The result for `COc1ccc(CNC(=O)C(C)N2CCN(S(=O)(=O)c3ccccc3F)CC2)cc1` (stereo not drawn) reads -15.9%.
Turning to `S=C(Nc1ccccn1)NC1CCCC1`, the “hERG current change (%, negative = inhibition) at 10uM” value is -17.6%.
Then `CC(C)(C)c1ccc(C(=O)c2c[nH]c(C(=O)NCCc3ccccn3)c2)cc1`, with 15.1%; and `COc1cc(OC)cc(-c2c(-c3cccs3)c3cc(-c4ccn[nH]4)ccc3n2C)c1`, with 7.72%.
Consider `Cc1cccc(NS(=O)(=O)c2ccc(C)c(C(=O)NCC(c3ccccc3)N(C)C)c2)c1` (stereo not drawn), for which the “hERG current change (%, negative = inhibition) at 10uM” value came out at -14.2%.
Take `CCOc1ccc(S(=O)(=O)N(CC(=O)NCc2ccncc2)c2ccc(C)cc2)cc1`: the “hERG current change (%, negative = inhibition) at 10uM” value is -56.5%.
Then `Cl.N[C@@H](CO)c1nnc([C@H](CC(=O)O)NC(=O)C2CCNCC2)o1`, with 16.7%; and `O=C(CN1CCCCC1)N1CCCc2c1c(=O)oc1ccc(OCc3ccccc3)cc21`, with -54.6%.
Regarding `CCCn1c(N2CCN(CC(=O)NCc3cccs3)CC2)nc2ccccc21`, the “hERG current change (%, negative = inhibition) at 10uM” value is on record as -74.7%.
Turning to `O=C(Nc1ccc2c(c1)OCO2)C1CCCCC1`, the “hERG current change (%, negative = inhibition) at 10uM” value is 0.102%.
`COc1cc2c(C(=O)N3CCN(C)CC3)c(C)n(-c3ccccc3)c2cc1Br`: the “hERG current change (%, negative = inhibition) at 10uM” value was -54.7%.
Then `Cc1cc(N2CCC(C(=O)Nc3ccc(F)cc3)CC2)nc(-c2ccccc2)n1`, with -32.9%.
Then `O=C(O)c1cc(N/N=C/c2c[nH]c3ccccc23)ccc1Cl`, with 10.3%; and `COc1ccc(NC(=S)NC23CC4CC(CC(C4)C2)C3)cc1OC`, with 3.45%; and `O=C(O)/C(=C\c1cccs1)c1ccccc1`, with 0.00478%.
Then `COc1ccc(OC)c(NC(=O)CCN2CCN(c3ccccc3OC)CC2)c1`, with 2.82%; and `CC(C)(C)c1ccc(C(=O)Cn2cnnc2C#N)cc1`, with 3.7%; and `CC(C)[C@H](NC(=O)[C@@H]1Cc2ccccc2CN1)C(=O)Nc1ccc2c(c1)OCCO2`, with -30.2%.
Regarding `COc1ccccc1-c1sc2cc3c(cc2c1C#Cc1ccccn1)OCO3`, the “hERG current change (%, negative = inhibition) at 10uM” value came to 8.78%.
Then `Cc1cccn2c(CN3CCSCC3)c(C(=O)N3CCOCC3)nc12`, with 0.407%; and `O=C1CC(Cc2ccc(Cl)cc2)C(=O)N1c1ccccn1` (stereo not drawn), with 1.83%; and `Cc1ccc(C(=O)N/C(N)=N/c2nc3ccccc3o2)cc1`, with -2.82%.
As to `O=S(=O)(Cc1ccccc1)NCCc1cccc(Cl)c1`, the “hERG current change (%, negative = inhibition) at 10uM” value is -5.57%.
The result for `Cc1nc2scc(-c3ccccc3)c2c(=O)o1` reads -12.7%.
As to `CCOc1ccc(CCNC(=O)c2ccc(CS(=O)Cc3ccc(Cl)cc3)o2)cc1` (stereo not drawn), the “hERG current change (%, negative = inhibition) at 10uM” value is reported as -14.1%.
The result for `O=C(CN1C(=O)c2cccc3cccc1c23)Nc1ccc(S(=O)(=O)N2CCOCC2)cc1` reads -9.06%.
As to `CCOc1ccc(CNC(=O)CN2C(=O)C(c3ccccc3)Oc3cccnc32)cc1` (stereo not drawn), the “hERG current change (%, negative = inhibition) at 10uM” value is -3.6%.
Then `COC(=O)c1c(C)oc2ccc(NS(=O)(=O)c3cccs3)cc12`, with -2.42%; and `COC(=O)c1ccc(CSc2nnc3c(Cl)cc(Cl)cn23)o1`, with 10.9%; and `COc1ccc(C2(C(=O)Nc3ccc(C)c(C)c3)CCOCC2)cc1`, with 6.97%.
In the case of `Cc1cc(OCC(=O)NC2CCS(=O)(=O)C2)c2c3c(c(=O)oc2c1)CCC3` (stereo not drawn), the “hERG current change (%, negative = inhibition) at 10uM” value came to -3.87%.
For the molecule `COc1ccc(C(=O)C2CN(c3ccccc3)CC2c2ccc(Cl)cc2)cc1` (stereo not drawn), the “hERG current change (%, negative = inhibition) at 10uM” value is -4.84%.
As to `CCS(=O)(=O)Nc1ccc(Cc2ccncc2)cc1`, the “hERG current change (%, negative = inhibition) at 10uM” value is -0.00702%.
The result for `COc1cccc(CNS(=O)(=O)c2c(C(=O)N3CCCCC3)c(C)n(C)c2C)c1` reads 9.63%.
Then `COc1ccc(CCNC(=O)C2CCN(S(=O)(=O)N3CCC4(CC3)OCCO4)CC2)cc1OC`, with 1.93%; and `CC1(C)C2C/C(=N\O)C(C)(/[N+]([O-])=C/c3cccc([N+](=O)[O-])c3)CC21` (stereo not drawn), with -10.7%; and `S=C(NCCCN1CCOCC1)NC1CCCC1`, with 8.32%.
The result for `COc1cccc(CN2C(=O)CCC2(C)C(=O)NC2CCCCC2)c1` (stereo not drawn) reads 12.9%; that for `Cc1ccc(C)n1CCN1CCN(C(=O)CSc2nc3ccccc3nc2N2CCOCC2)CC1`, -54.5%.
`COc1ccc(Cl)cc1NC(=O)CN1CCN(S(=O)(=O)c2ccc(F)cc2)CC1`: the “hERG current change (%, negative = inhibition) at 10uM” value came out at -43.8%.
The result for `CN1CC(C(=O)c2ccc(Cl)cc2)C(c2ccc(N(C)C)cc2)C1` (stereo not drawn) reads -57.9%.
As to `CN(C(=O)c1ccno1)c1nnc(-c2cnccn2)s1`, the “hERG current change (%, negative = inhibition) at 10uM” value is 6.99%.
Regarding `O=C(c1ccc(Cl)cc1)C1CCCN(Cc2ccon2)C1` (stereo not drawn), the “hERG current change (%, negative = inhibition) at 10uM” value is on record as -18%.
With `O=C(C1CCCN(Cc2cc(Br)ccc2O)C1)N1CCCCC1.O=C(O)C(=O)O` (stereo not drawn), the “hERG current change (%, negative = inhibition) at 10uM” value is recorded as -31.6%.
